ChEMBL document CHEMBL3433997, “St. Jude Leishmania screening dataset” (2016)

What follows are compounds tested against Hexose transporter 1 (Plasmodium falciparum) (UniProt O97467) (assay: ST_JUDE_LEISH: Cytotoxicity at 2uM final concentration against transgenic Leishmania Mexicana promastigotes LmPfHT that are glucose transport deficient and complemented with the Plasmodium falciparum hexose transporter. Activity is measured by DNA content using SYBR green in vitro).
Format: functional

Point of comparison: `O=C(NC1CCN(c2ccnc3cc(Cl)ccc23)C1)c1cccc(F)c1` (stereo not drawn), inhibition 1.46%. Against it:
- COc1cc(NC(=O)c2c(-c3c(F)cccc3Cl)noc2C)c(OC)cc1Cl — lower, -1.52%
- CCN(CC)C(C)(C)CN(Cc1ccc(-c2ccc(C(F)(F)F)cc2)cc1)C(=O)Cn1c(CCc2cccc(F)c2F)nc(=O)c2ccccc21 — higher, 5.18%
- COc1ccc(C(=O)CCC(=O)N(CCSC(C)(C)C)Cc2ccc(-c3ccc(CNCCc4ccc(S(C)(=O)=O)cc4)cn3)cc2)cc1F — higher, 9.03%
- CC(C)c1ccc(NC(=O)N2CCc3ccc(OCCN(C(C)C)C(C)C)cc32)c(Br)c1 — lower, 0.76%
- Cc1ccc2c(c1)C1(CC(=O)N(CCc3scnc3C)C1=O)C(=O)N2Cc1ccccc1 (stereo not drawn) — higher, 3.66%
- CCc1cn2c3c(cc(C(=O)N[C@@H](Cc4ccccc4)[C@H](O)CNCc4ccccc4C)cc13)N(C)S(=O)(=O)CC2 — higher, 2.3%
- COc1cccc(CN2CCCN(Cc3cccc(NC(=O)c4ccc(-c5ccccc5)cc4)c3)CC2)c1 — lower, 0.27%
- COC(=O)c1ccc2nc(-c3ccc(/C=C/C(=O)NCc4ccc(Cl)c(Cl)c4)cc3)[nH]c2c1 — lower, 0.43%
- O=C(Nc1ccc2[nH]c(-c3ccccc3)nc2c1)c1cc(-c2ccc3c(c2)OCCO3)n[nH]1 — higher, 11.6%
- O=C(NCCCCN1CCC(c2c[nH]c3ccccc23)CC1)c1ccc(-c2ccc(C(F)(F)F)cc2)cc1 — lower, 0.63%
- Fc1ccccc1-c1cc(Nc2ccncc2)nc(-c2cccnc2)n1 — lower, 1.28%
- N=C(NCC1CC1c1ccccc1)c1cccc(C(=N)NCC2CC2c2ccccc2)n1 (stereo not drawn) — higher, 5.88%
